The values that follow come from ChEMBL document CHEMBL2218924, “A broad activity screen in support of a chemogenomic map for kinase signalling research and drug discovery” (Biochem J, 2013).

In assay [1] the target is Calcium/calmodulin-dependent protein kinase type 1 (Homo sapiens) (UniProt Q14012). Conditions: at 1 µM.
For assay [2] the target is unchanged. Conditions: at 10 µM.
The target of assay [3] is Calcium/calmodulin-dependent protein kinase type II subunit beta (Homo sapiens) (UniProt Q13554). Conditions: at 1 µM.
Assay [4] shares this target. Conditions: at 10 µM.
For assay [5], the target named is Calcium/calmodulin-dependent protein kinase type II subunit gamma (Homo sapiens) (UniProt Q13555). The conditions noted are these: at 1 µM.
The target is the same in assay [6]. The conditions noted are these: at 10 µM.
Assay [7] addresses Calcium/calmodulin-dependent protein kinase type II subunit delta (Homo sapiens) (UniProt Q13557). Conditions: at 1 µM.
Assay [8] has the same target. The conditions noted are these: at 10 µM.
Assay [9] deals with T1, Calcium/calmodulin-dependent protein kinase type IV (Homo sapiens) (UniProt Q16566).
T1 sequence (whole entry): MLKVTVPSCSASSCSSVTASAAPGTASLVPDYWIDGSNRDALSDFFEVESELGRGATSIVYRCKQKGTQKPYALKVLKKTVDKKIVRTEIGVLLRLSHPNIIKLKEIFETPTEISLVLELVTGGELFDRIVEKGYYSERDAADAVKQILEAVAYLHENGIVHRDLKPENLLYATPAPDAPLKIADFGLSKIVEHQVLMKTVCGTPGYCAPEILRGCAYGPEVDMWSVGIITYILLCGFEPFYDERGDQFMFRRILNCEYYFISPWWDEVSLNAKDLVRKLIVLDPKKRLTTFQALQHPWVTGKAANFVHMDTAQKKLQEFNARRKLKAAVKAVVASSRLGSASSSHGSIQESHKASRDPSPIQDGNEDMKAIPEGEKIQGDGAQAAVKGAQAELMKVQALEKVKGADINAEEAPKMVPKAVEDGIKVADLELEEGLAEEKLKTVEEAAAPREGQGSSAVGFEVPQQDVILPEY
Conditions: at 1 µM.

The target in assay [10] is T1, Calcium/calmodulin-dependent protein kinase type IV (Homo sapiens). The conditions noted are these: at 10 µM.
In assay [11] the target is Death-associated protein kinase 1 (Homo sapiens) (UniProt P53355). Conditions: at 10 µM.
The target in assay [12] is Death-associated protein kinase 2 (Homo sapiens) (UniProt Q9UIK4). The conditions noted are these: at 1 µM.
The target is the same in assay [13]. Conditions: at 10 µM.
For assay [14], the target named is T2, Serine/threonine-protein kinase DCLK2 (Homo sapiens) (UniProt Q8N568).
T2 sequence (whole entry): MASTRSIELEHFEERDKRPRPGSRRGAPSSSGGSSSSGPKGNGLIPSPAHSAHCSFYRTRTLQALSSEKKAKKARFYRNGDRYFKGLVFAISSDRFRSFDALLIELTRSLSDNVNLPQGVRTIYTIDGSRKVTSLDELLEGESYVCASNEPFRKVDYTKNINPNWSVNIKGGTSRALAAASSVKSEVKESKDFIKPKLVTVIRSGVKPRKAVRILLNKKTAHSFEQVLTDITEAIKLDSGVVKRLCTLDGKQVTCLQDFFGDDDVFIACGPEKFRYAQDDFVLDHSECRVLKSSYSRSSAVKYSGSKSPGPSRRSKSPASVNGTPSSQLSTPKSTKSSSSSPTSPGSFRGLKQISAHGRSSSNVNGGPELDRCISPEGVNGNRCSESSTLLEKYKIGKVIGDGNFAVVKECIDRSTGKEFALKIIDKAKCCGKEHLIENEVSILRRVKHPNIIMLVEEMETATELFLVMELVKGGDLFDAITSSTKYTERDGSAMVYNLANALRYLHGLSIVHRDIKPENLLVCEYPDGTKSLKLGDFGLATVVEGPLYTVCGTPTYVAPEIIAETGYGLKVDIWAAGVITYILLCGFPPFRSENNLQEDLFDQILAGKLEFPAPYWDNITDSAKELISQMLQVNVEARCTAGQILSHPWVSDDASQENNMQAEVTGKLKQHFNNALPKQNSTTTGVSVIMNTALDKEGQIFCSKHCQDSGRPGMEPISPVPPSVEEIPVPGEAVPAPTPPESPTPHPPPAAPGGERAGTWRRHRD
The conditions noted are these: at 1 µM.

Assay [15] has as its target T2, Serine/threonine-protein kinase DCLK2 (Homo sapiens). The conditions noted are these: at 10 µM.
In assay [16] the target is T3, Discoidin domain-containing receptor 2 (Homo sapiens) (UniProt Q16832).
T3 sequence (whole entry): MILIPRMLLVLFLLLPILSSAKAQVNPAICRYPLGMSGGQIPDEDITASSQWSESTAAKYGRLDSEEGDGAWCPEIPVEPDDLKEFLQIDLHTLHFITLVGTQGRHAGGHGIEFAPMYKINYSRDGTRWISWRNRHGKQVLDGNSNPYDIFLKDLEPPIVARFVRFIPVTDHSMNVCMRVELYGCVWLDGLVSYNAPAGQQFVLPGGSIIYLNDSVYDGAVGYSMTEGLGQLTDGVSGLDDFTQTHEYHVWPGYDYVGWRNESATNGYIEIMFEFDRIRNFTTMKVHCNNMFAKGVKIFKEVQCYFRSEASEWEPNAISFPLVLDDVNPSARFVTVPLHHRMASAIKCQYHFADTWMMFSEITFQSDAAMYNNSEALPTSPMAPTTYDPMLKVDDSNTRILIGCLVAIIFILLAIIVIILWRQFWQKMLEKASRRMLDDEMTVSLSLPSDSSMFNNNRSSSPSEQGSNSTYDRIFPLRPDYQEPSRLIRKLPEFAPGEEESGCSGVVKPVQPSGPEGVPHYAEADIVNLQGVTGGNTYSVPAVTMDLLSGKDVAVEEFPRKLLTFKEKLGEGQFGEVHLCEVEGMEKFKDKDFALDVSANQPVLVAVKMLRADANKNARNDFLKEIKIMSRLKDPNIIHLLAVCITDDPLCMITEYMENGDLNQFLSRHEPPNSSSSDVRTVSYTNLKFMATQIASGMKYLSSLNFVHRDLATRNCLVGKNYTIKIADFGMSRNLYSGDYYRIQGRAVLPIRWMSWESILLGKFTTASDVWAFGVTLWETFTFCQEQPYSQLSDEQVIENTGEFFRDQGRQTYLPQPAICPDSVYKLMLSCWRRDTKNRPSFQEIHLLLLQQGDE
The conditions noted are these: at 1 µM.

Assay [17] concerns the target T3, Discoidin domain-containing receptor 2 (Homo sapiens). The conditions noted are these: at 10 µM.
Assay [18] addresses T4, Myotonin-protein kinase (Homo sapiens) (UniProt Q09013).
T4 sequence (whole entry): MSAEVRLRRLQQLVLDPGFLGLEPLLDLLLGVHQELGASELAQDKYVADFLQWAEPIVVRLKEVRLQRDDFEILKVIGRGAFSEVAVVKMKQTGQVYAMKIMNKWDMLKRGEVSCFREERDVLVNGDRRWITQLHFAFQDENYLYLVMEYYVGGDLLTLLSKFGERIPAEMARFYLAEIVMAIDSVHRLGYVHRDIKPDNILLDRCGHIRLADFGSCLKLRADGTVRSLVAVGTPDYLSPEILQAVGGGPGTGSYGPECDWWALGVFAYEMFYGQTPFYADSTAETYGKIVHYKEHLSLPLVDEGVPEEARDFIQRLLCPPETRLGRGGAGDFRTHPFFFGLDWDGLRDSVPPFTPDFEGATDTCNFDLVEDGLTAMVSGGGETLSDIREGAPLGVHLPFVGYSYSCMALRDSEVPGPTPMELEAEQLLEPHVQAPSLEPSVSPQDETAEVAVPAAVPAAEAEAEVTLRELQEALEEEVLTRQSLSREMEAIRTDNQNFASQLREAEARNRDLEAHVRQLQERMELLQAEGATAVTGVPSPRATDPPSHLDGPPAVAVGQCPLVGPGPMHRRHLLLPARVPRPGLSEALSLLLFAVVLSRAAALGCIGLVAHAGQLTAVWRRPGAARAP
The conditions noted are these: at 1 µM.

The target of assay [19] is T4, Myotonin-protein kinase (Homo sapiens). Conditions: at 10 µM.
The target of assay [20] is T5, Serine/threonine-protein kinase 17A (Homo sapiens) (UniProt Q9UEE5).
T5 sequence (whole entry): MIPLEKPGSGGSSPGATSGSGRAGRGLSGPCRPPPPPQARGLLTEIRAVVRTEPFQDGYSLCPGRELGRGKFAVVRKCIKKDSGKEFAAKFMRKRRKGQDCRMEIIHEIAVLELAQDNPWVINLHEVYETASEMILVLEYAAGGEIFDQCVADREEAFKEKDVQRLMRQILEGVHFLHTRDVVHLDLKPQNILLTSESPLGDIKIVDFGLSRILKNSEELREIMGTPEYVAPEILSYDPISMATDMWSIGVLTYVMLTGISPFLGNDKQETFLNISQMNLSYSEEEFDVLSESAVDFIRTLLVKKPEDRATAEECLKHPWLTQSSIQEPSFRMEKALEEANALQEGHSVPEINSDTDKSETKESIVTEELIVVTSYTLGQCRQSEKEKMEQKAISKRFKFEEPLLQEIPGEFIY
The conditions noted are these: at 1 µM.

The structures appear in SMILES notation.

Chain of Death-associated protein kinase 2 (Homo sapiens) (Q9UIK4 whole entry, looked up): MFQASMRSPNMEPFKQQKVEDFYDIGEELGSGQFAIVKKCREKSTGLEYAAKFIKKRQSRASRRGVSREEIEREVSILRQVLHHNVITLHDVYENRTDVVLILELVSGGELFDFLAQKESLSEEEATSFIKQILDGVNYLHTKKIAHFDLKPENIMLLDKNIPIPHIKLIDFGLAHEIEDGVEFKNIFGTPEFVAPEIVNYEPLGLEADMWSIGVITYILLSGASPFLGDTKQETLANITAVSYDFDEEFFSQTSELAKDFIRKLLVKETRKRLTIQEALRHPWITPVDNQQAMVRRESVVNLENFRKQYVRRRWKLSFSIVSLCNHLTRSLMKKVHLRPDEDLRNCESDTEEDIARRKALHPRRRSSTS
Chain of Calcium/calmodulin-dependent protein kinase type 1 (Homo sapiens) (Q14012 whole entry, looked up): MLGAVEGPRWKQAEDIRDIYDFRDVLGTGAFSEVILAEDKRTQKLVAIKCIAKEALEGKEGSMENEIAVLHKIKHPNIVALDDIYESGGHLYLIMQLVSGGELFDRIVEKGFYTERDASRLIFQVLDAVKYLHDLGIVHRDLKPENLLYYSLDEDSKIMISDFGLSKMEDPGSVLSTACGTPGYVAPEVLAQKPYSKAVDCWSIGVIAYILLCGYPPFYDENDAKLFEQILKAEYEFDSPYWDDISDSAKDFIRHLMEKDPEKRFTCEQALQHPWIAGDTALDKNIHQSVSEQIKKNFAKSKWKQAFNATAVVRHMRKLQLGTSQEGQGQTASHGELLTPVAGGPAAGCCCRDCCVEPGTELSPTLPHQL
Chain of Calcium/calmodulin-dependent protein kinase type II subunit gamma (Homo sapiens) (Q13555 whole entry): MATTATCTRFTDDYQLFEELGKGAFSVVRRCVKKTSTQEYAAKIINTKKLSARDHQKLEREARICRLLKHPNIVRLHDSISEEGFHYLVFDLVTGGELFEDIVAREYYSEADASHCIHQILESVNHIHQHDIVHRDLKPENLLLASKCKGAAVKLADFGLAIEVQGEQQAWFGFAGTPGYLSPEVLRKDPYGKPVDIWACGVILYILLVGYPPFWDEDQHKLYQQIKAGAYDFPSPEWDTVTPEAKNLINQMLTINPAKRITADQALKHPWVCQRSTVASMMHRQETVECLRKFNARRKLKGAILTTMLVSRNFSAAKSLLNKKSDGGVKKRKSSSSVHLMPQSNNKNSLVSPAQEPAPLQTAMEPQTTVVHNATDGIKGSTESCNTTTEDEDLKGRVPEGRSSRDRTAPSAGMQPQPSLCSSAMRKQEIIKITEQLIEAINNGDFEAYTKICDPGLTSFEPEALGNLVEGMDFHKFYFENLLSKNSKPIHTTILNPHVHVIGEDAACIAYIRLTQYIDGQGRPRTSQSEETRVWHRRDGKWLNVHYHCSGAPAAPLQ
Chain of Death-associated protein kinase 1 (Homo sapiens) (P53355 whole entry, looked up): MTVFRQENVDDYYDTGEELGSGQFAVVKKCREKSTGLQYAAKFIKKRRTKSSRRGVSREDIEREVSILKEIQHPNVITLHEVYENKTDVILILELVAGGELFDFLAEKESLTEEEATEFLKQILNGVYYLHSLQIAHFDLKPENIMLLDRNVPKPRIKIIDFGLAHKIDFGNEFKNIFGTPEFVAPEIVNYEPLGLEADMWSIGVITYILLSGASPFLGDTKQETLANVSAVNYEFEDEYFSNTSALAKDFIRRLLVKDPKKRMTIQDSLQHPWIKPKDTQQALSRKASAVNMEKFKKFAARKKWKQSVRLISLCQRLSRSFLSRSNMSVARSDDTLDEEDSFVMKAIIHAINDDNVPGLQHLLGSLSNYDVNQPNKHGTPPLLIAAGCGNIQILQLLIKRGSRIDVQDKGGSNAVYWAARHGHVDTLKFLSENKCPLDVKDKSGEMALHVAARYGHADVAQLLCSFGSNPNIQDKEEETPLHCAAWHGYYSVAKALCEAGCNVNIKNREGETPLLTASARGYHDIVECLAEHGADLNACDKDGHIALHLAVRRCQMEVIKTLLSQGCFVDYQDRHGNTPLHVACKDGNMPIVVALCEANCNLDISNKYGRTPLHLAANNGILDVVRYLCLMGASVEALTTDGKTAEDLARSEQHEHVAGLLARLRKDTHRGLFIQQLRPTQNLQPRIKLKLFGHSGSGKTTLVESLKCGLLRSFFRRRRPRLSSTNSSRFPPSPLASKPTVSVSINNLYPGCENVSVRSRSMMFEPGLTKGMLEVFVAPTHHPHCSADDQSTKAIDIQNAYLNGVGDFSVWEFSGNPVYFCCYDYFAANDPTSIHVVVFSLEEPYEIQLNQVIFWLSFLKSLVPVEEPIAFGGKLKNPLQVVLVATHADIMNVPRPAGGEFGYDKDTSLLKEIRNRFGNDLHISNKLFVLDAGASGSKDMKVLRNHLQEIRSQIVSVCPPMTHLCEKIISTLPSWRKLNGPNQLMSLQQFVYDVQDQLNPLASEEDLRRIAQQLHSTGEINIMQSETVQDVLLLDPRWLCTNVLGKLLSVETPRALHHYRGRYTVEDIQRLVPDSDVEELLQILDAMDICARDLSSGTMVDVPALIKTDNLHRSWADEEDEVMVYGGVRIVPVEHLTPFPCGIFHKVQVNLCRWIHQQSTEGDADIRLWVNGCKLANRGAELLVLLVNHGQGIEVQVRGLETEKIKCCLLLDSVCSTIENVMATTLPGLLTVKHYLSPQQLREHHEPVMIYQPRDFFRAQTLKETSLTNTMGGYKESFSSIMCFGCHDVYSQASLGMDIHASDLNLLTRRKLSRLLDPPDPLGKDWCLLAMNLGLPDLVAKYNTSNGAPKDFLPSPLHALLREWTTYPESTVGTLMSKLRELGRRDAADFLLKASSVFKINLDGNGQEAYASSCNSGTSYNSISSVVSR
Chain of Calcium/calmodulin-dependent protein kinase type II subunit beta (Homo sapiens) (Q13554 whole entry): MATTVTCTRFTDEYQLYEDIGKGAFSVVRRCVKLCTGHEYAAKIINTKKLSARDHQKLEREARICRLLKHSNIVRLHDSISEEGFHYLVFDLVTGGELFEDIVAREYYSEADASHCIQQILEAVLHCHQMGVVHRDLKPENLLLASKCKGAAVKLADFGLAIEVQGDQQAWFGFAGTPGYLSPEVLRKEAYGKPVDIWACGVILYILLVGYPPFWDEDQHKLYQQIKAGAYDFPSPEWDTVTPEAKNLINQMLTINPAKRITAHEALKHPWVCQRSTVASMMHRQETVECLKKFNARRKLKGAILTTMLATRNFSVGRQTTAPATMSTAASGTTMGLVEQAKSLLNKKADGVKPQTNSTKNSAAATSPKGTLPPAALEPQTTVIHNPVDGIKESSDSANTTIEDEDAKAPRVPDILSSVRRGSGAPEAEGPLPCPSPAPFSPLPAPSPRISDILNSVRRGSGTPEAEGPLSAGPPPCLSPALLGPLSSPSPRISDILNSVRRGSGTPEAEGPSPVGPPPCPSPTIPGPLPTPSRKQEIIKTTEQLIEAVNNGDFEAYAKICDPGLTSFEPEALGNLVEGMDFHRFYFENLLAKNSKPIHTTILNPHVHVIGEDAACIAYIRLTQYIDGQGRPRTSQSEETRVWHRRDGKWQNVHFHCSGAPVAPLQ
Chain of Calcium/calmodulin-dependent protein kinase type II subunit delta (Homo sapiens) (Q13557 whole entry): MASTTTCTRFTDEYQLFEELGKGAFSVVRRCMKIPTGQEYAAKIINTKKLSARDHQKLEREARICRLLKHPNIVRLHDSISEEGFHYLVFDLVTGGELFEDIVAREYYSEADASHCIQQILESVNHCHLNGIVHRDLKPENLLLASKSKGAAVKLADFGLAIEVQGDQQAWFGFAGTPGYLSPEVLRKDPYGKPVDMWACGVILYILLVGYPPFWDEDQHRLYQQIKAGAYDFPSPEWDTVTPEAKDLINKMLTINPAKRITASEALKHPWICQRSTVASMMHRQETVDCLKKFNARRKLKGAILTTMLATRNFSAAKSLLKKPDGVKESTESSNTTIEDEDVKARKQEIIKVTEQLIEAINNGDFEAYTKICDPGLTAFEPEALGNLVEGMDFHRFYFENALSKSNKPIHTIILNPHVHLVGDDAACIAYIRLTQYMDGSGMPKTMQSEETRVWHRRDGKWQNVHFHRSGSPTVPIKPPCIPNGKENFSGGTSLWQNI

By residual activity is commonly meant the signal under treatment as a percentage of the control signal. Take `O=C1c2ccccc2-[n+]2ccc3c([nH]c4ccccc43)c21`: the residual activity in assay [1] was determined as 81%; in assay [2], 68%; in [3] it was 92%; in assay [4], 76%; in assay [5] it was 103%; in assay [6], 78%. The residual activity in [7] turned out to be 95%; in assay [8], 81%; in assay [9], 102%; in assay [10] it was 93%; in [11] it was 84%; in assay [12], 95%. For the same compound, the residual activity in [13] was 96%; in assay [14] it was 105%; in assay [15] it was 94%; in [16] it was 78%; in assay [17] it was 84%; in assay [18] it was 101%. Also, the residual activity in assay [19] is 80%; in assay [20] it was 104%.
On to `O=C(Nc1cccc(Nc2nccc(Nc3cccc(C(F)(F)F)c3)n2)c1)C1CC1`, for which the residual activity came out at 86% in assay [1]; 31% in assay [2]; 100% in assay [3]; 38% in [4]; 76% in assay [5]; 12% in assay [6]. Also, the residual activity in assay [7] came to 66%; in assay [8] it was 19%; in assay [9], 84%; in assay [10], 62%; in assay [11], 60%; in assay [12], 93%. Further, the residual activity worked out at 68% in assay [13]; 82% in assay [14]; 102% in assay [15]; 79% in assay [16]; 30% in assay [17]; 72% in [18]. Also, the figures for the residual activity in assay [19] and in [20] were 125% and 73%, respectively.
In the case of `Cn1cnc2cc3c(Nc4cccc(Br)c4)ncnc3cc21`, the residual activity in assay [1] amounted to 103%; in assay [2], 54%; in [3] it was 93%; in assay [4], 89%; in [5] it was 85%; in assay [6], 43%. For the same compound, the residual activity in assay [7] is 97%; in [8] it was 52%; in assay [9], 105%; in [10], 86%; in assay [11] it was 99%; in [12], 96%. In addition, the residual activity came to 113% in assay [13]; 102% in assay [14]; 110% in assay [15]; 75% in [16]; 60% in assay [17]; 112% in [18]. The residual activity in assay [19] stood at 111%; in assay [20], 64%.
As for `Cc1ccc(S(=O)(=O)/C=C/C#N)cc1`, the residual activity in assay [1] was found to be 95%; in [2] it was 77%; in assay [3], 101%; in [4], 88%; in [5], 103%; in assay [6], 94%. In addition, the residual activity in [7] came out at 104%; in [8] it was 107%; in assay [9], 108%; in assay [10], 86%; in assay [11] it was 87%; in assay [12], 104%. The residual activity in assay [13] was 105%; in assay [14] it was 125%; in assay [15], 99%; in assay [16], 98%; in assay [17], 100%; in assay [18], 125%. Also, the figures for the residual activity in assay [19] and in [20] were 100% and 105%, respectively.
Consider `CCOc1cc2ncnc(Nc3cccc(Br)c3)c2cc1OCC`, for which the residual activity in assay [1] was determined as 107%; in assay [2], 84%; in assay [3] it was 91%; in assay [4] it was 64%; in [5] it was 82%; in [6], 40%. Moreover, the residual activity in [7] is 85%; in assay [8], 38%; in [9], 97%; in assay [10], 93%; in assay [11], 85%; in [12], 105%. For the same compound, the residual activity in [13] worked out at 102%; in [14] it was 84%; in [15] it was 66%; in assay [16], 93%; in [17] it was 66%; in assay [18] it was 109%. For the same compound, the residual activity amounted to 135% in assay [19] and 113% in assay [20].
For the compound `Oc1ccc(-c2nc(-c3ccc(F)cc3)c(-c3ccncc3)[nH]2)cc1`, the residual activity was 111% in assay [1]; 100% in assay [2]; 92% in [3]; 52% in [4]; 110% in assay [5]; 89% in assay [6]. Further, the residual activity in assay [7] is 98%; in assay [8], 76%; in assay [9], 115%; in assay [10], 99%; in assay [11], 76%; in assay [12] it was 110%. Moreover, the residual activity was 97% in assay [13]; 113% in assay [14]; 76% in [15]; 69% in assay [16]; 20% in assay [17]; 112% in assay [18]. For the same compound, the residual activity in [19] was 88%.
For `CC(C)n1cnc2/c(=N/c3cccc(Cl)c3)nc(NCCO)[nH]c21`, the residual activity in [1] is 87%; in [2] it was 71%; in assay [3], 75%; in assay [4], 41%; in [5], 13%; in [6] it was 6%. Further, the residual activity in [7] is 19%; in assay [8], 11%; in assay [9], 103%; in assay [10], 66%; in [11] it was 94%; in assay [12], 104%. The residual activity in assay [13] amounted to 98%; in assay [14], 103%; in assay [15] it was 94%; in [16], 94%; in [17], 93%; in assay [18] it was 124%. The residual activity in assay [19] is 74%.
